PubChem BioAssay (NCI)
Compounds without any hit were thinned out: in the full panel of roughly 79,000, 15% have a hit. Unmarked numbers belong to inactive results. Activity calls are given as the source filed them. Rule as the data show it: active = growth inhibition above about 70%; inactive = the rest.

What was measured:
[1] = NCI Yeast Anticancer Drug Screen. Data for the rad50 strain (AID 155);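 also: 0% = growth of vehicle-only cultures of the same strain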; settings: S. cerevisiae rad50 strain growth inhibition, hits give high values
Summary of the method: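 DNA repair mutant yeast, compound exposure, growth read-out; inhibition is taken relative to vehicle.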

[2] = NCI Yeast Anticancer Drug Screen. Data for the mec2-1 strain (AID 157); settings: S. cerevisiae mec2-1 strain, hits give high values
Summary of the method: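 Each compound was tested on mec2-1 yeast, a strain altered in DNA damage repair or cell cycle control. Growth inhibition is reported relative to vehicle.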

[3] = NCI Yeast Anticancer Drug Screen. Data for the sgs1 mgt1 strain (AID 161);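 also: 0% = growth of cultures given vehicle only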; settings: S. cerevisiae sgs1 mgt1 strain, hits give high values
Summary of the method: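 Read-out: growth inhibition vs vehicle controls. Cells: mutant yeast strain deficient in DNA damage repair.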

[4] = NCI Yeast Anticancer Drug Screen. Data for the cln2 rad14 strain (AID 165);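 also: 0% = growth equal to vehicle treated cultures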; settings: S. cerevisiae cln2 rad14 strain, hits give high values
Summary of the method: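 Test compounds were added to cln2 rad14 yeast cultures; inhibition of growth was then determined by comparison with vehicle treatment.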

[5] = NCI Yeast Anticancer Drug Screen. Data for the bub3 strain (AID 167); settings: S. cerevisiae bub3 mutant strain, hits give high values
Summary of the method: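 In this screen, a yeast mutant lacking normal mitotic checkpoint function is challenged with compound. Relative growth versus vehicle gives the inhibition value.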

[6] = NCI Yeast Anticancer Drug Screen. Data for the mlh1 rad18 strain (AID 175); settings: S. cerevisiae mlh1 rad18 strain growth inhibition, hits give high values
Summary of the method: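 Inhibition values reflect reduced growth of mutant yeast versus vehicle-treated controls following compound exposure; the mutations affect DNA damage repair.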

[7] = at 5.0 µM (retest, dose inferred, filed as 0.5)
[8] = at 50.0 µM (retest, dose inferred, filed as 5.0)

Compound | growth inhibition [1, 7] | growth inhibition [1, 8] | growth inhibition ([1]; at 50.0 µM) | growth inhibition [2, 7] | growth inhibition [2, 8] | growth inhibition ([2]; at 50.0 µM) | growth inhibition [3, 7] | growth inhibition [3, 8] | growth inhibition ([3]; at 50.0 µM) | growth inhibition [4, 7] | growth inhibition [4, 8] | growth inhibition ([4]; at 50.0 µM) | growth inhibition [5, 7] | growth inhibition [5, 8] | growth inhibition ([5]; at 50.0 µM) | growth inhibition [6, 7] | growth inhibition [6, 8] | growth inhibition ([6]; at 50.0 µM)
CC[Si](CC)(CC)c1ccc(CCNCCS)s1 | -1% | 96% (active) | 97.4% (active) | 32% | 99% (active) | 98.7% (active) | 52% | 98% (active) | 98.2% (active) | 8% | 97% (active) | 98% (active) | 19% | 99% (active) | 98.4% (active) | 49% | 97% (active) | 98.3% (active)
c1cc[c]([Sn]([O]c2cccc3cccnc23)([c]2ccccc2)[c]2ccccc2)cc1 | 99% (active) | 21% | 89.5% (active) | 100% (active) | 10% | 92.2% (active) | 100% (active) | 30% | 89.6% (active) | 99% (active) | 11% | 85.8% (active) | 99% (active) | 63% | 90.8% (active) | 100% (active) | 14% | 93% (active)
Oc1cccc2ccc(SSc3ccc4cccc(O)c4n3)nc12 | 99% (active) | 95% (active) | 92.2% (active) | 100% (active) | 95% (active) | 95.7% (active) | 94% (active) | 95% (active) | 93% (active) | 85% (active) | 87% (active) | 74.8% (active) | 96% (active) | 95% (active) | 90.5% (active) | 93% (active) | 93% (active) | 93.3% (active)
O=C1NN(C2=NNC3(C(=O)N2)c2ccccc2-c2ccccc23)C(c2ccccc2)=N/C1=C/c1ccc(Cl)cc1 | -9% | -5% | 32.4% | -13% | -5% | 17.4% | -1% | 6% | -13.5% | -10% | 3% | -3.25% | -16% | -16% | 18.4% | -48% | -10% | 44.1%
CNCC(OB(c1ccccc1)c1ccccc1)c1ccccc1 (stereo not drawn) | 4% | 99% (active) | -22.9% | 12% | 99% (active) | -5.2% | 1% | 95% (active) | 61.7% | 9% | 99% (active) | -26.6% | -7% | 99% (active) | 5.75% | 0% | 99% (active) | 44.1%
COc1ccc(Cc2c(-c3ccc(C)cc3)n[nH]c(=O)c2C2C(=O)N(c3ccccc3)N=C2c2ccccc2)cc1 (stereo not drawn) | 98% (active) | 95% (active) | 97% (active) | 99% (active) | 96% (active) | 95.3% (active) | 97% (active) | 97% (active) | 98.2% (active) | 98% (active) | 97% (active) | 96% (active) | 63% | 96% (active) | 97.5% (active) | 47% | 94% (active) | 96% (active)
